The campaign covered roughly 2,100 compounds. About 1,100 (52%) were called active. Inconclusive results (about 29%) are left out. So high a share suggests a set chosen from earlier hits. The list shows a part of the results. A number with no mark means an inactive call. Calls come from the whole dose curve; as a rule, active = well fitted inhibition curve with a large enough effect; inconclusive = small, poorly fitted or top-dose-only effect; inactive = no such curve, though single readings can be large or run the other way.
Target: DNA dC->dU-editing enzyme APOBEC-3F (Homo sapiens) (UniProt Q8IUX4)
Sequence (Q8IUX4 whole entry, looked up): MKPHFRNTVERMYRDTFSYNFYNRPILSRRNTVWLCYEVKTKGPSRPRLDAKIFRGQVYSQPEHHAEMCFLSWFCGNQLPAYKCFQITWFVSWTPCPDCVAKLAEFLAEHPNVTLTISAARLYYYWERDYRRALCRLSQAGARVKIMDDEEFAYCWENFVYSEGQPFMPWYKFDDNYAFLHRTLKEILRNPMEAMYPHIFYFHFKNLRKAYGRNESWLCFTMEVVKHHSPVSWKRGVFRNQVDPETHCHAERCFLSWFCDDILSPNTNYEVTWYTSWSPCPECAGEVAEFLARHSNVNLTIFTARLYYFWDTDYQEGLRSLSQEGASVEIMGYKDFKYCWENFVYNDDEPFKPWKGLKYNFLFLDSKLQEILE
Experiment: qHTS for inhibitors of Vif-A3F interactions: Cherry picks counterscreen; note: nearly all actives have a fitted effect of over 65% in size
Details: HeLa A3F-eYFP/Vif cells, eYFP fluorescence, 24 h; series mostly up to 46.1 µM; activity, negative = inhibitor: at the top concentration
Procedure, shortened: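 Rescue of Vif-driven A3F-eYFP degradation read as cellular eYFP fluorescence after 24 h compound exposure (several concentrations) in stable HeLa cells; MG132 (2 mM stock) as positive control.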
% is set by controls: 0 for no effect and ±100 for the full control effect; potency is the fitted concentration of half-maximal effect.

| Structure (SMILES) | Potency | activity, negative = inhibitor |
| --- | --- | --- |
| CCCN1CCc2c(sc(NC(=S)NC(=O)c3ccccc3)c2C#N)C1 | 16.4 µM (active) | – |
| Cc1nnc(SCC(=O)NCc2ccccc2F)c2nn(-c3ccc(Cl)cc3)c(C)c12 | 14.6 µM (active) | – |
| COc1cc(OC)c(/C=C/c2ccnc3ccccc23)c(OC)c1 | 5.8 µM (active) | – |
| COCCCNC(=S)N/N=C/c1cccc(OC)c1O | – | -2.88% |
| Cc1cccc(Cn2c(=O)n(CCCC(=O)NCc3ccco3)c(=O)c3ccccc32)c1 | 8.86 µM (active) | – |
| Cc1cc(N/N=C/c2ccc(O)cc2O)nc(-n2nc(C)cc2C)n1 | – | 1.63% [at 36.9 µM] |
| O=C(N/N=C/c1ccc(-c2ccc([N+](=O)[O-])cc2)o1)[C@H]1C[C@@H]1c1ccccc1 | – | -1.57% |
| O=C1Nc2ccc(Br)cc2C12NNc1ccccc1O2 (stereo unspecified) | 14 µM (active) | – |
| O=C(N/N=C/c1cccc2ccccc12)c1n[nH]c2c1CCCC2 | 1.98 µM (active) | – |
| N#CCSc1ccccc1NC(=O)CN1C(=O)C2CC=CCC2C1=O (stereo unspecified) | 14 µM (active) | – |
| O=C1NC(=Nc2ccccc2Cl)S/C1=C\c1cc([N+](=O)[O-])ccc1O | – | -9.23% [at 36.9 µM] |
| COc1cc(-c2nc3ccc(C)cn3c2NCc2ccccc2)ccc1SC1CCCCC1 | – | 0.399% [at 36.9 µM] |
| CCN(CC)c1ccc2cc(-c3nnc(-c4cccc(Cl)c4)o3)c(=O)oc2c1 | 0.206 µM (active) | – |
| O=C(C(=O)N1CCN(c2ccccc2Cl)CC1)c1c[nH]c2ccccc12 | – | -0.112% [at 36.9 µM] |
| COc1ccc(NC(=S)NN(C)C(=S)Nc2ccc(OC)cc2)cc1 | 3.14 µM (active) | – |
| Cc1nc2cc(NC(=O)CSc3nc4c(C)cccc4cc3C#N)ccc2s1 | 13 µM (active) | – |
| Cc1ccc(Nc2nc(Cl)c(C=O)s2)cc1Cl | 18.4 µM (active) | – |
| CCN(CC)C(=O)Cn1c(C)c(/C=C/c2cc[n+](C)cc2)c2ccccc21 | 7.9 µM (active) | – |
| CN(C)C=Nc1c(Br)cc(Br)c2nonc12 | 9.2 µM (active) | – |
| COc1ccc(OC)c(/C=C/c2nc3ccccc3[nH]c2=O)c1 | 5.8 µM (active) | – |
| Cc1ccc(S(=O)(=O)N2CCN(C(=O)CSC(=S)N3CCCC3)CC2)c(C)c1 | – | 5.96% |
| Nc1nonc1-c1nc2ccccc2n1Cc1ccc(F)cc1 | 8.86 µM (active) | – |
| CN1C(=O)C(O)(C2COC(C)(C)CC2=O)c2cc(Br)ccc21 (stereo unspecified) | – | -13.4% [at 36.9 µM] |
| COc1cc(OC)cc(C(=O)N/N=C/c2ccc(OC)c(COc3ccc4ccccc4c3)c2)c1 | 12.5 µM (active) | – |
| Cc1ccc(NC(=O)c2ccc([N+](=O)[O-])s2)cc1S(=O)(=O)N1CCOCC1 | – | -22.5% [at 36.9 µM] |
| COc1cc(/C=C2/SC(=S)N(Cc3ccccc3)C2=O)cc(Cl)c1O | 3.96 µM (active) | – |

| Structure (SMILES) | Potency | activity, negative = inhibitor |
| --- | --- | --- |
| O=S(=O)(Nc1nc2ccccc2nc1Nc1cccc(S(=O)(=O)N2CCCCC2)c1)c1ccccc1 | 18.4 µM (active) | – |
| CCN(c1ccc(NC(=O)CCc2nc3sc4c(c3c(=O)[nH]2)CCCC4)cc1)C(C)C | – | -28.5% |
| CC(=O)c1cccc(NC(=S)N2c3ccccc3CC2C)c1 (stereo unspecified) | – | 3.12% [at 36.9 µM] |
| CC(C)(C)c1ccc(C(=O)C[n+]2cccc3cc(Cl)ccc32)cc1 | 18.4 µM (active) | – |
| O=C1S/C(=C/c2ccc(N3CCOCC3)o2)C(=O)N1Cc1ccc(F)cc1 | 5.59 µM (active) | – |
| CCOC(=O)/C(=C/C1=CC(=C/N(C)C)/C(=O)O1)C(C)=O | – | 2.81% |
| Cc1ccc(S(=O)(=O)N2CCCCC2CCNC(=O)C(=O)NCc2ccco2)cc1 (stereo unspecified) | 14 µM (active) | – |
| N#CC1=C(N)Oc2cc(N)ccc2C1c1cccc(F)c1 (stereo unspecified) | 2.5 µM (active) | – |
| COc1cc(/C=C2\SC(=Nc3cccnc3)NC2=O)cc(OC)c1OC | – | -8.69% |
| COc1ccc(N=Cc2sc(O)c3ccccc23)cc1 | 15.8 µM (active) | – |
| COc1ccccc1-c1c(C#N)c(N)nc2c1CCc1ccccc1-2 | 3.14 µM (active) | – |
| CN(CC(=O)Nc1ccc(Cl)c(C(F)(F)F)c1)C(=O)c1ccc(S(=O)(=O)N2CCOCC2)cc1 | 4.44 µM (active) | – |
| CC(=O)n1c2ccccc2c2nc3ccccc3nc21 | 5.8 µM (active) | – |
| Cc1cnc(NC(=O)CC(C)c2ccccc2)s1 (stereo unspecified) | 5.59 µM (active) | – |
| COc1ccc(NC(=O)c2oc3ccc(S(=O)(=O)N4CCOCC4)cc3c2C)cc1 | – | -10.1% [at 36.9 µM] |
| CC(C)NC(=S)N/N=C/c1sc(N2CCCCC2)nc1-c1cccs1 | – | -29.2% |
| CC(NC(=S)Nc1cccc(C(F)(F)F)c1)C(C)(C)C (stereo unspecified) | – | -9.15% |
| CC(=O)Nc1ccc(S(=O)(=O)N2c3ccccc3C(C)=CC2(C)C)cc1 | 2.23 µM (active) | – |
| COc1cc(N(C)C)c(OC)cc1/C=C/c1ccnc2ccccc12 | 23.1 µM (active) | – |
| Cc1cccc(CN2C(=O)N/C(=C/c3ccc(C)s3)C2=O)c1 | 12.5 µM (active) | – |
| Cc1ccc2c(c1)Sc1c(ccc3ccccc13)N2 | 16.4 µM (active) | – |
| NC(=O)c1ccccc1NC(=S)NC(=O)CCc1ccccc1 | 9.94 µM (active) | – |
| CN1CCc2c(sc(NC(=O)CSc3ccc(F)cc3)c2-c2nc3ccccc3s2)C1 | 14.6 µM (active) | – |
| CN(C)c1ccc(/C=C/c2ccnc3c(Cl)ccc(Cl)c23)cc1 | 5.17 µM (active) | – |
| CCN1/C(=C/c2cc[n+](C)cc2)C=Cc2cc(C)ccc21 | 18.4 µM (active) | – |

Reference: PubChem BioAssay AID651815 (National Center for Advancing Translational Sciences (NCATS), 2012)
